# Measured values from ChEMBL document CHEMBL3988442, “University of Dundee, Small-Polar-MMV Screening Library” (2021).
# For some assays here: Entries with a potency or affinity are not part of this list.
# Columns and labels:
# Design in all cases: scale not given: direction of the effect not stated beside the values
# [1] = target: Protein translocase subunit SecA (Escherichia coli (strain K12)) (UniProt P10408); assay: Assay to Identify E. coli SecA ATPase Inhibitors; format: functional; details: 30 µM
# [2] = target: T1, Ubiquitin-activating enzyme e1, putative (Leishmania donovani (strain BPK282A1)) (UniProt E9BSI1); assay: Leishmania donovani Ubiquitin Activating Enzyme (LdE1); format: functional; details: 30 µM
# T1 sequence (whole entry): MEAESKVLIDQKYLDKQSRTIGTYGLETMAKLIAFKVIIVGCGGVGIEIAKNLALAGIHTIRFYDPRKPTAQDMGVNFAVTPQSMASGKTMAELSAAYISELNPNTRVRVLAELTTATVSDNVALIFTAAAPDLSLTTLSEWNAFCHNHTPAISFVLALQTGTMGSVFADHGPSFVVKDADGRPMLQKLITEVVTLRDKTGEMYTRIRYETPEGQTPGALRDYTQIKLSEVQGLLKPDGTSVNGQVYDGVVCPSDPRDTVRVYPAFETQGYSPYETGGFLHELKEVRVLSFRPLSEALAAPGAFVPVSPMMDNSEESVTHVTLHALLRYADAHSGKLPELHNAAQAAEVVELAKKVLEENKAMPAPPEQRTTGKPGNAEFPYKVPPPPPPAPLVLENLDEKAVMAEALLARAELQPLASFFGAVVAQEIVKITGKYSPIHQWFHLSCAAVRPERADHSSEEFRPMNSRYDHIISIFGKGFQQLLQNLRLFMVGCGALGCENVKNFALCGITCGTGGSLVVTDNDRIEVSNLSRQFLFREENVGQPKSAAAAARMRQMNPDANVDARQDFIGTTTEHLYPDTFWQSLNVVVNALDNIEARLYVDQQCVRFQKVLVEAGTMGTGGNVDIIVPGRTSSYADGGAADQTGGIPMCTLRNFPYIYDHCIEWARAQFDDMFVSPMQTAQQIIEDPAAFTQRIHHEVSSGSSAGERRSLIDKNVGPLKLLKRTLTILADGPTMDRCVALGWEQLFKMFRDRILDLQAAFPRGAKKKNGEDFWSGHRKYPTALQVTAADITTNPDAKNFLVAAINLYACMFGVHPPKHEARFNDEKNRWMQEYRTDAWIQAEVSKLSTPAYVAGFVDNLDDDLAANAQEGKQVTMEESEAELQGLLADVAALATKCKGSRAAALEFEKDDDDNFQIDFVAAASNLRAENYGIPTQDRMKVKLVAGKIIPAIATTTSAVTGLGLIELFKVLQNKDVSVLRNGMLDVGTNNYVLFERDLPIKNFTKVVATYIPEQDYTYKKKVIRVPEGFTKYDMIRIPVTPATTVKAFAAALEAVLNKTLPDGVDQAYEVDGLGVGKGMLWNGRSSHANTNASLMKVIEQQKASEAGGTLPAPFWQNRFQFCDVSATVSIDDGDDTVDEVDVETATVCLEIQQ
# [3] = target: AMP-activated protein kinase, AMPK (Homo sapiens) (UniProt P54646+O43741+P54619+Q9UGJ0+Q9Y478+Q13131+Q9UGI9); assay: AMP-dependent Kinase enzyme assay. An in vitro enzyme assay that detects ADP turnover that is directly proportional to AMPK activity. This uses naive AMPK that is activated during the assay with MK-8722; format: functional; details: 30 µM
# [4] = target: Sialic acid-binding Ig-like lectin 9 (Homo sapiens) (UniProt Q9Y336); assay: Hs-Siglec9 ALPHAscreen SOP 20170721; details: 10 µM
# Trypanosoma cruzi = assay: Trypanosoma cruzi phosphomannomutase and mannose-1-phosphate guanylyltransferase assay; format: functional; details: 10 µM
# [5] = target: T2, Arginase-2, mitochondrial (Homo sapiens) (UniProt P78540); assay: in vitro enzyme assay to detect the production of urea directly proportional to the activity of Arginase II; format: functional; details: 33.3 µM; further: in the data most compounds retested in dose-response had high values
# T2 sequence (whole entry): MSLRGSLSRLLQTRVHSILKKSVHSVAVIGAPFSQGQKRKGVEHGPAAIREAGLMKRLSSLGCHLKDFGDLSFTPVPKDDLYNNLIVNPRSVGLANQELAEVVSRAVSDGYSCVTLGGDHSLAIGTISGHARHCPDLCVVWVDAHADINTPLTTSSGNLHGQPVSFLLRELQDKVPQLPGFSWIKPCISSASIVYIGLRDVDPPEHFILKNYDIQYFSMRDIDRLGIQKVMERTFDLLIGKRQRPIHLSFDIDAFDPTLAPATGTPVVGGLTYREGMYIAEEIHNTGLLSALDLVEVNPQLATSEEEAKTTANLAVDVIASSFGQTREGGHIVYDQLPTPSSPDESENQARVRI
# [6] = target: T3, Proteasome subunit beta (Trypanosoma cruzi) (UniProt O96673); assay: Trypanosoma cruzi proteasome chymotrypsin-like activity (TcProtChymo) assay.; further: in the data most compounds retested in dose-response had high values; format: functional; details: 9.37 µM
# T3 sequence (whole entry): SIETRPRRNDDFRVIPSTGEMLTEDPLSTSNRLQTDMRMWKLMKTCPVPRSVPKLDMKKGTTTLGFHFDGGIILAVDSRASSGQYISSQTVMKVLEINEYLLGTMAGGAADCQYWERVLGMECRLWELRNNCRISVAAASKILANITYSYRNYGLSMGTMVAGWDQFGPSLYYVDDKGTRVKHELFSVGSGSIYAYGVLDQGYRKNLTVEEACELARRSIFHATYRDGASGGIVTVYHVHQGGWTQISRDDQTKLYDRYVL
# Homo sapiens = species on record: Homo sapiens; assay: To identify inhibition of the IFN signalling (Jak-Stat) pathway via expression of an eGFP reporter gene under the control of an IFN-stimulated response element (ISRE) containing MxA promoter.; format: functional; details: 30 µM
# [7] = target: T4, Tyrosyl-tRNA synthetase, putative (Trypanosoma cruzi (strain CL Brener)) (UniProt Q4DSP6); assay: Trypanosoma cruzi tyrosyl tRNA synthetase (TcYRS) _High Tyrosine SOP; format: functional; details: 30 µM; further: in the data most compounds retested in dose-response had high values
# T4 sequence (whole entry): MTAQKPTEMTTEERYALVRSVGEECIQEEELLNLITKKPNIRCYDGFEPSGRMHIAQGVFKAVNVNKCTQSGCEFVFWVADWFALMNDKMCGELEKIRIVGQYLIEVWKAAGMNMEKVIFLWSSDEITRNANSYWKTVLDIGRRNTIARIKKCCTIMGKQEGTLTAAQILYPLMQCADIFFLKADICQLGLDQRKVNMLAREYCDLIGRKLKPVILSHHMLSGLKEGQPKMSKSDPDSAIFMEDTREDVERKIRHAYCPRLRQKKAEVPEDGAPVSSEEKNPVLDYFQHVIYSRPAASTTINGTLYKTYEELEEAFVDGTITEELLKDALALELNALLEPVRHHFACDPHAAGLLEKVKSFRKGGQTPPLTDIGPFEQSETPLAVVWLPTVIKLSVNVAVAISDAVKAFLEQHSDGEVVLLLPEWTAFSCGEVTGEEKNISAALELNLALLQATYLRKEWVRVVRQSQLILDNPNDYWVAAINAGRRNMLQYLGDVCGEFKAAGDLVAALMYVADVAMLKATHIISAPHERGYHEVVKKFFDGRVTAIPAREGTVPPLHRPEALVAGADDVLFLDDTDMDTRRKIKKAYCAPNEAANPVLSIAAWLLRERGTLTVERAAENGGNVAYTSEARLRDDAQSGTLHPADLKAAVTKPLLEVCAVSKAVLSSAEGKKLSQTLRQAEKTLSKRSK
# [8] = target: T4, Tyrosyl-tRNA synthetase, putative (Trypanosoma cruzi (strain CL Brener)); assay: Trypanosoma cruzi tyrosyl tRNA synthetase (TcYRS) SOP; format: functional; details: 30 µM
# [9] = target: Chromo domain-containing protein 1 (Saccharomyces cerevisiae (strain ATCC 204508 / S288c) (Baker's yeast)) (UniProt P32657); assay: ScCHD-1 Enzyme Inhibition Assay; format: functional; details: 30 µM; further: in the data most compounds retested in dose-response had high values
# Chain of Chromo domain-containing protein 1 (Saccharomyces cerevisiae (strain ATCC 204508 / S288c) (Baker's yeast)) (P32657 whole entry, the tested form may be a part): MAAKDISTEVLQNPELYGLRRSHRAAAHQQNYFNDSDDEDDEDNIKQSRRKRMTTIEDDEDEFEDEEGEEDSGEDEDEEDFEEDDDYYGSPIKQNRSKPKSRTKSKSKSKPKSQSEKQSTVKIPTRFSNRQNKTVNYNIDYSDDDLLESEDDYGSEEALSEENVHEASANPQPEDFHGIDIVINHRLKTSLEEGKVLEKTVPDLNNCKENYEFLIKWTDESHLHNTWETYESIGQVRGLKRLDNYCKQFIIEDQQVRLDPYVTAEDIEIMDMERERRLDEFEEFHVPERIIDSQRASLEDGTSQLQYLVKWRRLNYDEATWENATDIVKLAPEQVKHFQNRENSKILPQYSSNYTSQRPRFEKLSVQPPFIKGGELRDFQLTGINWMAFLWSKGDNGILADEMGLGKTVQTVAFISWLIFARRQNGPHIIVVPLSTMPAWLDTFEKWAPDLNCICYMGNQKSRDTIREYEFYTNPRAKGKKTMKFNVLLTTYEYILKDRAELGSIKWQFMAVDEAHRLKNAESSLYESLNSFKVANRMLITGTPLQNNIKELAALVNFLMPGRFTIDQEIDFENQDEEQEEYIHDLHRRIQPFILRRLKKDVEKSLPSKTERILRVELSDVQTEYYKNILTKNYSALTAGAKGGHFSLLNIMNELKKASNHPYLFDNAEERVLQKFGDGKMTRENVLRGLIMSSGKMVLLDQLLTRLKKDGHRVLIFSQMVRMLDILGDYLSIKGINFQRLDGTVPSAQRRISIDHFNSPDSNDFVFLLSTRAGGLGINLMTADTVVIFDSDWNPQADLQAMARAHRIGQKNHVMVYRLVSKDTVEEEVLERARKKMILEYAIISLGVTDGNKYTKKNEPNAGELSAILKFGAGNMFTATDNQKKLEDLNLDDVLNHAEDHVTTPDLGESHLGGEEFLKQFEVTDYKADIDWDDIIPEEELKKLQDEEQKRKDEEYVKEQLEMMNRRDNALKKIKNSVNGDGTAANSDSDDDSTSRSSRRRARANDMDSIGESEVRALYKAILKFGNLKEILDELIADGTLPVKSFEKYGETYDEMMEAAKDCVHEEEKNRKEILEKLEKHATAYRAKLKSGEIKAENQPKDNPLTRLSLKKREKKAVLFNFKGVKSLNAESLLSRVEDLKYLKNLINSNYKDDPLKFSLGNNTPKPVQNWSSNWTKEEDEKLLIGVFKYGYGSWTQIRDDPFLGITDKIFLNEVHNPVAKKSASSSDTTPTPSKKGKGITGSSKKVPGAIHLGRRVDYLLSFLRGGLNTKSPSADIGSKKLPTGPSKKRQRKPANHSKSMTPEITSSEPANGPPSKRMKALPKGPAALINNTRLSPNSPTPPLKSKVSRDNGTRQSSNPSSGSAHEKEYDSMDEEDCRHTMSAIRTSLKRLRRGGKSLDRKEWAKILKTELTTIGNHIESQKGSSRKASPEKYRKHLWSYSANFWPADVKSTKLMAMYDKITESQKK
# Chain of Sialic acid-binding Ig-like lectin 9 (Homo sapiens) (Q9Y336 whole entry): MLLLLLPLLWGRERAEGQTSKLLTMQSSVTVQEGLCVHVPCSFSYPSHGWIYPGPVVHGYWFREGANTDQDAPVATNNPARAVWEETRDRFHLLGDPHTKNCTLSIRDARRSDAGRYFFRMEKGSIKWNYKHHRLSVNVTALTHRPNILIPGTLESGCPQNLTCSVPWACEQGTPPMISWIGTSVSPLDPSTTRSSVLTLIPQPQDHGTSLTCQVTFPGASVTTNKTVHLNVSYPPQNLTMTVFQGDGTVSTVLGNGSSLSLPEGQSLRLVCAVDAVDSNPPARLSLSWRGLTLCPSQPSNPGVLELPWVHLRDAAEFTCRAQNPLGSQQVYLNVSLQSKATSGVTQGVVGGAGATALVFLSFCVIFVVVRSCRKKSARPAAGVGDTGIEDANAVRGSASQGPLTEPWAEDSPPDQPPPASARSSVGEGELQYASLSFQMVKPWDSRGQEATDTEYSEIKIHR
# Chain of Protein translocase subunit SecA (Escherichia coli (strain K12)) (P10408 whole entry): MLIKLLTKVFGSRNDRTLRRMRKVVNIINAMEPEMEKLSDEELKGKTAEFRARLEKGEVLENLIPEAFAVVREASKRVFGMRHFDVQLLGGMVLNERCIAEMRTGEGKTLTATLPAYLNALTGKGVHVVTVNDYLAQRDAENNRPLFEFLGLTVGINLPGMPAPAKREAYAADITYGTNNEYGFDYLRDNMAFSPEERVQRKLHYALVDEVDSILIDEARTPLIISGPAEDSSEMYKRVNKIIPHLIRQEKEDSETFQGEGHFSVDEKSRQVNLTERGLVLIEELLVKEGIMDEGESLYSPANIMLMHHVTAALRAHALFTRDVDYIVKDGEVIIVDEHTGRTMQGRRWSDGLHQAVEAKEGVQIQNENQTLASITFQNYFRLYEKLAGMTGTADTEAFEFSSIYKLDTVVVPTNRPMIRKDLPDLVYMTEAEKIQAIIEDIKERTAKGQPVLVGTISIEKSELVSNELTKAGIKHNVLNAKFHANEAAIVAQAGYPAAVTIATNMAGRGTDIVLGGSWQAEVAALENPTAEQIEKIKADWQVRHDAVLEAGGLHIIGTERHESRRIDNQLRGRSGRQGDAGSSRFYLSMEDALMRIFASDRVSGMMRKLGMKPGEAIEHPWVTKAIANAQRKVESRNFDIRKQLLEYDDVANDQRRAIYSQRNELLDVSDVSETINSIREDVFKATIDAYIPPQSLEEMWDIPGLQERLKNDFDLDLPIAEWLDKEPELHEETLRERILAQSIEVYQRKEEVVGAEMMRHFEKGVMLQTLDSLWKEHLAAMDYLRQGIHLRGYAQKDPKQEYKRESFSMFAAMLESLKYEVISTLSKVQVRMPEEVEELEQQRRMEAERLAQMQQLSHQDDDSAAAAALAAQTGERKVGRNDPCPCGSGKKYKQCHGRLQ
smiles,measurement,setting,value
Cn1ccc(CN2CCC(OCCc3ccccc3)CC2)cc1=O,Percent Effect,[1],-2.81%
same,Percent Effect,[2],0%
same,Percent Effect,[3],-1.45%
same,Percent Effect,[4],-0.922%
same,Percent Effect,Trypanosoma cruzi,-4.87%
same,Percent Effect,[5],4.98%
same,Percent Effect,[6],-5.41%
same,Percent Effect,Homo sapiens,29.9%
same,Percent Effect,[7],0.971%
same,Percent Effect,[8],0%
same,Percent Effect,[9],1.89%
O=C(CCc1ccccc1F)NS(=O)(=O)c1ccc2c(c1)OCCCO2,Percent Effect,[1],-6.43%
same,Percent Effect,[2],11.4%
same,Percent Effect,[3],2.28%
same,Percent Effect,[4],1.9%
same,Percent Effect,Trypanosoma cruzi,-0.923%
same,Percent Effect,[5],-4.95%
same,Percent Effect,[6],9.09%
same,Percent Effect,Homo sapiens,6.8%
same,Percent Effect,[7],2.08%
same,Percent Effect,[8],12.7%
same,Percent Effect,[9],-20.4%
CCn1cnnc1CNC(=O)N(C)Cc1ccc(F)c(F)c1,Percent Effect,[1],-2.13%
same,Percent Effect,[2],18.9%
same,Percent Effect,[3],-11.7%
same,Percent Effect,[4],14.1%
same,Percent Effect,Trypanosoma cruzi,1.04%
same,Percent Effect,[5],-5.21%
same,Percent Effect,[6],7.57%
same,Percent Effect,Homo sapiens,8.28%
same,Percent Effect,[7],7.39%
same,Percent Effect,[8],18.5%
same,Percent Effect,[9],-7.63%
CCc1nc(N)sc1C(=O)N1CCCC(CCc2ccccc2C)C1 (stereo not given),Percent Effect,[1],-4.6%
same,Percent Effect,[2],5.41%
same,Percent Effect,[3],-6.81%
same,Percent Effect,[4],34.1%
same,Percent Effect,Trypanosoma cruzi,4.59%
same,Percent Effect,[5],-0.744%
same,Percent Effect,[6],10.6%
same,Percent Effect,Homo sapiens,34.9%
same,Percent Effect,[7],9.68%
same,Percent Effect,[8],18.5%
same,Percent Effect,[9],-1.19%
Fc1ccc(CN2CCCC2Cn2cccn2)c2ncccc12 (stereo not given),Percent Effect,[1],-3.18%
same,Percent Effect,[2],-16.2%
same,Percent Effect,[3],-9.76%
same,Percent Effect,[4],11.6%
same,Percent Effect,Trypanosoma cruzi,-2.51%
same,Percent Effect,[5],-0.185%
same,Percent Effect,[6],3.41%
same,Percent Effect,Homo sapiens,-3.85%
same,Percent Effect,[7],11.9%
same,Percent Effect,[8],11%
same,Percent Effect,[9],7.89%
O=C(Nc1cccc(CNCc2cccs2)c1)C1CCCC1,Percent Effect,[1],-4.41%
same,Percent Effect,[2],13.2%
same,Percent Effect,[3],-0.852%
same,Percent Effect,[4],-3.26%
same,Percent Effect,Trypanosoma cruzi,2.15%
same,Percent Effect,[5],-2.16%
same,Percent Effect,[6],2.45%
same,Percent Effect,Homo sapiens,3.75%
same,Percent Effect,[7],6.4%
same,Percent Effect,[8],18.5%
same,Percent Effect,[9],-4.46%
Cc1ccc(NC(=O)N2CCC(NC(=O)c3ccc(C)o3)CC2)cc1,Percent Effect,[1],-4.11%
same,Percent Effect,[2],15.6%
same,Percent Effect,[3],3.14%
same,Percent Effect,[4],4.46%
same,Percent Effect,Trypanosoma cruzi,2.45%
same,Percent Effect,[5],0.632%
same,Percent Effect,[6],6.39%
same,Percent Effect,Homo sapiens,8.38%
same,Percent Effect,[7],8.57%
same,Percent Effect,[8],23.5%
same,Percent Effect,[9],-10.9%
O=C(C[C@@H]1COC[C@H]2CN(Cc3ccc(F)cc3)C[C@@H]12)N1CCCCO1,Percent Effect,[1],-4.42%
same,Percent Effect,[2],6.67%
same,Percent Effect,[3],4.91%
same,Percent Effect,[4],6.17%
same,Percent Effect,Trypanosoma cruzi,-2.36%
same,Percent Effect,[5],-0.176%
same,Percent Effect,[6],16.1%
same,Percent Effect,Homo sapiens,19%
same,Percent Effect,[7],2.12%
same,Percent Effect,[8],7.69%
same,Percent Effect,[9],-5.03%
COCc1nc(N(C)C)ncc1C(=O)NC(C)C,Percent Effect,[1],-5.73%
same,Percent Effect,[2],-1.33%
same,Percent Effect,[3],4.52%
same,Percent Effect,[4],-0.683%
same,Percent Effect,Trypanosoma cruzi,-3.54%
same,Percent Effect,[5],-2.99%
same,Percent Effect,[6],4.07%
same,Percent Effect,Homo sapiens,-5.53%
same,Percent Effect,[7],2.12%
same,Percent Effect,[8],-2.56%
same,Percent Effect,[9],-0.879%
CCS(=O)(=O)N1CCO[C@H]2[C@H](OCCCn3cccn3)CC[C@@H]21,Percent Effect,[1],-0.913%
same,Percent Effect,[2],-2.67%
same,Percent Effect,[3],-2.06%
same,Percent Effect,[4],-3.13%
same,Percent Effect,Trypanosoma cruzi,3.48%
same,Percent Effect,[5],-47.1%
same,Percent Effect,[6],5.3%
same,Percent Effect,Homo sapiens,-0.821%
same,Percent Effect,[7],-4.17%
same,Percent Effect,[8],7.5%
same,Percent Effect,[9],-1.55%
